Experimental data: PubChem BioAssay AID651774 (Broad Institute, 2012)
Measured potencies and affinities stand elsewhere. The source made the active and inactive calls. No rule for the calls is given here.

Test: cytotoxicity in HeLa cells, dose response, cytotoxicity control, cell-based, 24 h, dry powder (AID 651774)
Settings: HeLa viability, CellTiter-Glo ATP luminescence; series mostly up to 35 µM

SMILES	outcome
CC(C)NC(=O)Cc1ccc(-c2ccccc2)cc1	inactive
O=C(Cc1ccncc1)NC1CCCC1	inactive
CN1CCC(NC(=O)Cc2ccc(-c3ccccc3)cc2)CC1	inactive
CC(C)(C)OC(=O)N1CCC(NC(=O)Cc2ccc(-c3ccccc3)cc2)CC1	inactive
